The text below walks through data of PubChem BioAssay (NCATS).

Test [1] has as its target Lysosomal acid glucosylceramidase (Homo sapiens) (UniProt P04062). The test can be described thus: Glucocerebrosidase-p2 (AID 348; in the data active = potency below about 10 µM; also: potency is read from the fitted curve at half-maximal effect). As to conditions: purified GBA, blue fluorogenic substrate, 40 min. Put shortly: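 Normal human glucocerebrosidase (0.2 nM) with blue fluorogenic substrate (80 uM final) in citrate/phosphate pH 5.9 with 10mM sodium taurocholate, 0.01% tween-20; 40 min RT, NaOH/glycine stop; fluorescence Ex 365/Em 440; AC50 from a titration from 0.6 nM upwards.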

Test [2] in a line: AP1 Signaling Pathway (AID 357; active = well fitted curve in either direction with a large enough effect, not every such curve was filed as active; also: % is scaled to controls: 0 for no effect and ±100 for the full control effect). As to conditions: ME-180 AP-1-bla reporter, EGF-induced, beta-lactamase ratio, 5 h; at 7.69 µM (top of the series) unless noted. In outline:
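ME-180 cells with beta-lactamase reporter under AP-1 response element, stimulated with EC50 EGF; compounds tested in titration series, 5 h at 37 °C. CCF4 substrate added 2.5 h at room temperature; 460/530 nm emission ratio gave %activity and AC50.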

The target of test [3] is Cytochrome P450 1A2 (Homo sapiens) (UniProt P05177). The test can be described thus: p450-cyp1a2 (AID 410; calls by dose curve; also: potency is read from the fitted curve at half-maximal effect). As to conditions: recombinant CYP1A2, luciferin-ME demethylation, luminescence; series mostly up to 57 µM. Put shortly:
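Read-out is luminescence from luciferin produced by CYP1A2 demethylation of Luciferin-ME (100uM, at Km). Detection reagent stopped the 60 min NADPH-dependent reaction; signals were normalized to 57 uM furafylline.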

Test [4] in a line: NFAT Signaling Pathway (AID 444; active = well fitted curve in either direction with a large enough effect, not every such curve was filed as active;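 also: carbachol stimulus at about its EC50 of 1 µM final; % is scaled to controls: 0 for no effect and ±100 for the full control effect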). As to conditions: Jurkat NFAT-bla M1, carbachol, beta-lactamase ratio, 5 h; at 7.69 µM (top of the series) unless noted. Put shortly: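 Jurkat cells carrying an NFAT-driven β-lactamase reporter and co-transfected muscarinic M1 receptor were treated with compound plus carbachol (1 uM final, an EC50 level) for 5 h at 37 °C. CCF4 loading followed for 1 h at RT; 460/530 nm ratio gave %activity.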

The nature of test [5]: Stat Signaling Pathway (AID 446; active = well fitted curve in either direction with a large enough effect, not every such curve was filed as active;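 also: ME-180 cervical cancer cells given 40 pM IL-6 alongside compound; SIE-controlled beta-lactamase reporter measured as 460/530 nm FRET emission ratio; % is scaled to controls: 0 for no effect and ±100 for the full control effect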). As to conditions: ME-180 (cervical carcinoma) SIE beta-lactamase reporter, IL-6 stimulated, 5 h; at 7.69 µM (top of the series) unless noted. Put shortly: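 Compound effects on IL-6-induced STAT reporter activity were measured in ME-180 cells. After overnight culture, cells were co-treated with 40 pM IL-6 for 5 hrs before beta-lactamase substrate loading at room temperature.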

For test [6], the target named is Glucocorticoid receptor (Homo sapiens) (UniProt P04150). Put plainly: GR-GFP Redistribution (AID 450;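 active = compounds whose dose series gives a full or clear partial fitted curve of increased nuclear translocation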; also: potency is read from the fitted curve at half-maximal effect). As to conditions: U2OS GR-GFP nuclear translocation, laser cytometry, 2 h.
Test [7] shares this target. The test can be described thus: GR-EFC Redistribution (AID 451; calls by dose curve; also: potency is read from the fitted curve at half-maximal effect). As to conditions: CHO-K1 GR-EFC translocation, beta-gal luminescence, 2 h. In outline: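 CHO-K1 cells stably expressing nuclear-localized β-gal enzyme acceptor and GR fused C-terminally to the enzyme donor fragment; ligand-driven nuclear translocation restores β-gal by complementation. Compounds titrated up to 46 uM final, 2 h at 37 °C; luminescence read.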

In test [8] the target is Mitogen-activated protein kinase 10 (Mus musculus) (UniProt Q61831). The test can be described thus: JNK3 AlphaScreen Assay (AID 530; active = well fitted curve in either direction with a large enough effect, not every such curve was filed as active;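 also: kinase came from lysate of stimulated human HepG2 cells; signal reports phosphorylation of biotinylated GST-cJun 1-79 at Ser73 with 10 µM ATP; % is scaled to controls: 0 for no effect and ±100 for the full control effect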). As to conditions: JNK3 lysate, c-Jun phosphorylation; series mostly up to 57.1 µM. Put shortly:
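Biotinylated GST-cJun(1-79) served as substrate for JNK3 in HepG2 lysates stimulated with IL-1beta and TNF-alpha. ATP was 10 uM final, pH 7.6. Ser73 phosphorylation was quantified by AlphaScreen (680 nm excitation).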
(Bead proximity is the source of the signal in Alpha formats.)

Test [9] addresses 3',5'-cyclic-AMP phosphodiesterase 4B (Homo sapiens) (UniProt Q07343). The test can be described thus: qHTS Assay for Inhibitors of PDE-IV (AID 607; active = well fitted activation curve with a large enough effect in the main read-out, with a control signal flat, not every such curve was filed as active; also: % of control where 0% means no effect). As to conditions: HEK293 ACTOne CNG channel cells, membrane potential fluorescence; series mostly up to 22.9 µM. In outline:
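ACTOne HEK293 cells carry a modified cAMP-gated CNG channel and express endogenous PDE4; plated 1000 cells/well, compounds up to 22.9 uM final. Membrane-potential dye fluorescence (ex 535/em 590) was read; parental cells received 10 uM forskolin + 100 uM RO 20-1724.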
On the technique in general: Quantitative high-throughput screening tests each substance at several concentrations.

The target of test [10] is Cytochrome P450 3A4 (Homo sapiens) (UniProt P08684). Put plainly: qHTS Assay for Activators of Cytochrome P450 3A4 (AID 885). Also: nearly all actives have a fitted effect of over 65% in size. As to conditions: recombinant CYP3A4, Luciferin-PPXE luminescence, 60 min; series mostly up to 57.1 µM. Put shortly: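 CYP3A4 activity: Luciferin-PPXE O-dealkylation, 25uM substrate, 200mM KPO4, RT throughout. Read-out is luciferase luminescence; higher values reflect activation.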

For test [11], the target named is Cytochrome P450 2C19 (Homo sapiens) (UniProt P33261). Put plainly: qHTS Assay for Inhibitors and Substrates of Cytochrome P450 2C19 (AID 899). Also: potency is read from the fitted curve at half-maximal effect; nearly all actives have a fitted effect of over 60% in size. As to conditions: recombinant CYP2C19, luciferin-H EGE luminescence; series mostly up to 57.1 µM. In outline: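 NADPH-dependent conversion of Luciferin-H EGE (10uM, at KM) by 5nM enzyme in 50mM KPO4, 60 min at 37C following 10 min compound preincubation. Stopped with luciferin detection buffer; luminescence read after 20 min.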

Test [12] can be described thus: Confirmation and Secondary Assay for Modulators of Hemoglobin Beta Chain Splicing at IVS2 654 locus (AID 910).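 Also: per-well total GFP intensity by laser scanning cytometry after 2-day treatment; % of control where 0% means no effect.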 As to conditions: HeLa EGFP-654 splicing reporter, GFP fluorescence, 48 h; series mostly up to 38.3 µM. Put shortly: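 HeLa cells stably carrying EGFP interrupted by mutant beta-globin IVS2-654 intron (CMV-driven) were treated with compound for 2 days at 37C; corrected splicing was scored as total peak GFP intensity per well (488 nm excitation, 500-520 nm emission).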

A short description of test [13]: Confirmation and Secondary Assay for Modulators of Hemoglobin Beta Chain Splicing at IVS2 705 locus (AID 930).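 Also: HeLa cells stably expressing the EGFP-705 splicing reporter; % of control where 0% means no effect.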 As to conditions: HeLa EGFP-705 splicing reporter, GFP fluorescence, 48 h; series mostly up to 38.3 µM. In outline: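 Assay measures total GFP intensity per well in HeLa EGFP-705 cells after 2 days with compound; mis-splicing normally truncates EGFP, so fluorescence indicates corrected splicing.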

Test [14] can be described thus: qHTS Assay for Lipid Storage Modulators (AID 1519; calls by dose curve). As to conditions: Drosophila S3 cells, BODIPY lipid droplet/cell ratio, laser cytometry, cells loaded with oleic acid; for activity change, negative = inhibition: at 57.5 µM (top of the series). In outline: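 Cells seeded at 5,000 per well were treated with compounds over a concentration series and loaded with oleic acid (400 uM, as added). Lipid droplet fluorescence (488 nm excitation, 500-530 nm channel) was read by laser-scanning cytometry and normalized to 20 uM Triacsin C.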

Test [15] deals with Ubiquitin carboxyl-terminal hydrolase 1 (Homo sapiens) (UniProt O94782). Put plainly: Inhibitors of USP1/UAF1: Pilot qHTS (AID 504865).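 Also: rhodamine fluorescence freed from ubiquitin-rhodamine substrate followed over time; top concentration of the series differs between compounds; % is scaled to controls: 0 for no effect and ±100 for the full control effect; nearly all actives have a fitted effect of over 35% in size.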 As to conditions: purified USP1/UAF1, Ub-rhodamine cleavage fluorescence; series mostly up to 54.9 µM. Put shortly: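 Enzyme-free wells gave the negative control, while test wells held 1nM USP1/UAF1 preincubated with compound for 15 min at room temperature. Ub-Rho at 150nM final started the reaction, and fluorescence at 480/540 nm was recorded kinetically.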

Test [16] in a line: Primary qHTS for small molecule stabilizers of the endoplasmic reticulum resident proteome: Secreted ER Calcium Modulated Protein (SERCaMP) assay (AID 1508630). Also: % is scaled to controls: 0 for no effect and ±100 for the full control effect. As to conditions: SH-SY5Y GLuc-SERCaMP (Gaussia luciferase released on ER calcium loss) secretion, thapsigargin, luminescence; series mostly up to 38.4 µM. In outline:
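The SH-SY5Y reporter protocol was run at 3 concentrations up to 38.3 uM (primary) or 11 concentrations (follow-up): 16 h compound, 100 nM thapsigargin for 4 h, then extracellular luciferase luminescence.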

Test [17] concerns the target Cytochrome P450 3A4 (Homo sapiens) (UniProt P08684). The test can be described thus: qHTS Assay for Inhibitors and Substrates of Cytochrome P450 3A4 (AID 884). Also: potency is read from the fitted curve at half-maximal effect; nearly all actives have a fitted effect of over 50% in size. As to conditions: recombinant CYP3A4, Luciferin-PPXE luminescence; series mostly up to 57.1 µM. Put shortly:
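Luminescent readout of luciferin produced by CYP3A4 (20 nM) dealkylation of Luciferin-PPXE, 25 uM (its KM). NADPH-driven reaction ran 60 min at RT after 10 min compound preincubation; data scaled to 57 uM ketoconazole as 100% inhibition.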

[18] abbreviates: measured here: cell count channel max response.
Setting [19] is: measured here: lipid channel max response.

Records with an inconclusive call do not appear. The source made the active and inactive calls. Unless noted, calls follow the shape of the dose curve; as a rule, active = well fitted curve in the direction sought with a large enough effect; inconclusive = small, poorly fitted or top-dose-only effect, or another doubt; inactive = no such curve, though single readings can be large; an effect the other way counts as inactive or inconclusive. A value given as a limit tells only on which side of the number the result lay.

Ubiquitin carboxyl-terminal hydrolase 1 (Homo sapiens), sequence (O94782 whole entry, looked up): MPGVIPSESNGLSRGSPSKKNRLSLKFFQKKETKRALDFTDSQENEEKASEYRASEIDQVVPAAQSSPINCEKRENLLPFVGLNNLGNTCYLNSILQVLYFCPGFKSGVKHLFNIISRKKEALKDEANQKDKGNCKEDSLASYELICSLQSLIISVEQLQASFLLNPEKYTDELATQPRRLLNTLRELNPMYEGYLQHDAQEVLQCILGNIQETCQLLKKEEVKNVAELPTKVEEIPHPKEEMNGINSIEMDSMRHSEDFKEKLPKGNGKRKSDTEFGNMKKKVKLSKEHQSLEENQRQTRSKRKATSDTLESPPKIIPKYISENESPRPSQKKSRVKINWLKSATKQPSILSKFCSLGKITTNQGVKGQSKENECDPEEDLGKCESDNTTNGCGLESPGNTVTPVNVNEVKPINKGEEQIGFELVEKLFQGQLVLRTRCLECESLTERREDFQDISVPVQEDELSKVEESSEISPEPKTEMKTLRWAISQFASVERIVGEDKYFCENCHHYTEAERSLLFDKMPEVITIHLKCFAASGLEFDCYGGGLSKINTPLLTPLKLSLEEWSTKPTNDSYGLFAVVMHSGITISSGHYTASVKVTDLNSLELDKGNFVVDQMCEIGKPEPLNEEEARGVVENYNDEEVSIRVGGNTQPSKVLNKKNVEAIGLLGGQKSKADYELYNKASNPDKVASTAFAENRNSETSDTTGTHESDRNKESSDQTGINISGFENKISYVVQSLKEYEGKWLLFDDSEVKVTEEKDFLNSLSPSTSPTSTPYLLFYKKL
Glucocorticoid receptor (Homo sapiens), sequence (P04150 whole entry, looked up, the tested form may be a part): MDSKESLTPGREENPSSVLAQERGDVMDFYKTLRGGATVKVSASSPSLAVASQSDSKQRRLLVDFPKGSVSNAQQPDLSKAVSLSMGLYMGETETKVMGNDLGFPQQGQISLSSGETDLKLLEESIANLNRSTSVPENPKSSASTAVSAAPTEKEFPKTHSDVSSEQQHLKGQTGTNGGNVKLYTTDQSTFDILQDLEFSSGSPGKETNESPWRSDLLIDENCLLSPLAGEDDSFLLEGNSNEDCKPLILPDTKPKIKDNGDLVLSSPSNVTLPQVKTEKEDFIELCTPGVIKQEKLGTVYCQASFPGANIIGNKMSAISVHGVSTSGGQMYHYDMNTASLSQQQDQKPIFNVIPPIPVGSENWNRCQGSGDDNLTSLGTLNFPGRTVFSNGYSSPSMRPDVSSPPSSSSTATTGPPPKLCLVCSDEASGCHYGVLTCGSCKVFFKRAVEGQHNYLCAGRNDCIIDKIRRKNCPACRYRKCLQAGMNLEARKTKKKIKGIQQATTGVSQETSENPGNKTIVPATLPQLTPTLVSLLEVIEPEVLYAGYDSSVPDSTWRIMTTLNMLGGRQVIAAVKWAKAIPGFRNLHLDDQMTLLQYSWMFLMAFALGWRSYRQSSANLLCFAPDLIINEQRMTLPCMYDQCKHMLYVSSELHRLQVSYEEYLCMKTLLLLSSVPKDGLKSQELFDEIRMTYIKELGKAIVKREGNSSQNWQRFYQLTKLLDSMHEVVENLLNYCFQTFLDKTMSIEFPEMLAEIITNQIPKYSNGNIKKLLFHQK
Cytochrome P450 3A4 (Homo sapiens), sequence (P08684 whole entry, looked up): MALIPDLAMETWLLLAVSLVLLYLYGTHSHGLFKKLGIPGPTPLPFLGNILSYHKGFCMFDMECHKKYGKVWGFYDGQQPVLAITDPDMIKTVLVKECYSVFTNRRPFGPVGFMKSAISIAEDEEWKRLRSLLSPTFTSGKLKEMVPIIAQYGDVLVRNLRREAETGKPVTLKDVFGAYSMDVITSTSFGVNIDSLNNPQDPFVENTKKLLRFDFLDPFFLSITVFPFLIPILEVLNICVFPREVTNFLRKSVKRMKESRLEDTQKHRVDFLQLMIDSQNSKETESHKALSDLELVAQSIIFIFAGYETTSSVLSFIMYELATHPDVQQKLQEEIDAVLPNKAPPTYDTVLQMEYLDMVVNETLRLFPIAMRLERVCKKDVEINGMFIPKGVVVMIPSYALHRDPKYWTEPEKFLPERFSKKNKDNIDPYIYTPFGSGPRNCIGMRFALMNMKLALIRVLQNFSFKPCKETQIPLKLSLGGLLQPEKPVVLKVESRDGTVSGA
Lysosomal acid glucosylceramidase (Homo sapiens), sequence (P04062 whole entry, looked up): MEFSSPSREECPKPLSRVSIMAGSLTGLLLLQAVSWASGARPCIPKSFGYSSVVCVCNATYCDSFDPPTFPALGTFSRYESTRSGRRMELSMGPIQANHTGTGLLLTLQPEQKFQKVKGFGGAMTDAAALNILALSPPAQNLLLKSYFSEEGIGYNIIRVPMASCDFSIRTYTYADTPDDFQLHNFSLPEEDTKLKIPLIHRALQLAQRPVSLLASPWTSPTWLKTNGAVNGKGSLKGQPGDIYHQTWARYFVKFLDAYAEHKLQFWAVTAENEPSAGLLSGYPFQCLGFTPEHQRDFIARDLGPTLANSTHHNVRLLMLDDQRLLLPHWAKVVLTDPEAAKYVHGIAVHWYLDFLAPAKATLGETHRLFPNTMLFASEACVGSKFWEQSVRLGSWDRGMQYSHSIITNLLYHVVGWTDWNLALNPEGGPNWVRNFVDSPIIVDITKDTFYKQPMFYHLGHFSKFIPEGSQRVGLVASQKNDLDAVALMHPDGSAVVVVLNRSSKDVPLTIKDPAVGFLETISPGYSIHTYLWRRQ
Cytochrome P450 1A2 (Homo sapiens), sequence (P05177 whole entry, looked up): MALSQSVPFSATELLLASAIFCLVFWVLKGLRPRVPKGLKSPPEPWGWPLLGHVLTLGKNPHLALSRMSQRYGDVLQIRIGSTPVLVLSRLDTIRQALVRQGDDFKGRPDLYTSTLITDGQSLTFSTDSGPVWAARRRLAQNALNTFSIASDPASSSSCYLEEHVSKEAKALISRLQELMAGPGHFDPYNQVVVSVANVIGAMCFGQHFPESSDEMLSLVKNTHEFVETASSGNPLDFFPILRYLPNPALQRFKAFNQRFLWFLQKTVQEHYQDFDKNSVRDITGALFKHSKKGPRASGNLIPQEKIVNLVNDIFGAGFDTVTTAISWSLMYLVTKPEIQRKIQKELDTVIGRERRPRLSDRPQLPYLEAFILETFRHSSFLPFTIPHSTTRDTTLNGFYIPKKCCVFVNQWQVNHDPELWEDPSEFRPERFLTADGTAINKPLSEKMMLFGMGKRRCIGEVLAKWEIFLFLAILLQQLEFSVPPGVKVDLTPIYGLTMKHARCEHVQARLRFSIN
3',5'-cyclic-AMP phosphodiesterase 4B (Homo sapiens), sequence (Q07343 whole entry, looked up): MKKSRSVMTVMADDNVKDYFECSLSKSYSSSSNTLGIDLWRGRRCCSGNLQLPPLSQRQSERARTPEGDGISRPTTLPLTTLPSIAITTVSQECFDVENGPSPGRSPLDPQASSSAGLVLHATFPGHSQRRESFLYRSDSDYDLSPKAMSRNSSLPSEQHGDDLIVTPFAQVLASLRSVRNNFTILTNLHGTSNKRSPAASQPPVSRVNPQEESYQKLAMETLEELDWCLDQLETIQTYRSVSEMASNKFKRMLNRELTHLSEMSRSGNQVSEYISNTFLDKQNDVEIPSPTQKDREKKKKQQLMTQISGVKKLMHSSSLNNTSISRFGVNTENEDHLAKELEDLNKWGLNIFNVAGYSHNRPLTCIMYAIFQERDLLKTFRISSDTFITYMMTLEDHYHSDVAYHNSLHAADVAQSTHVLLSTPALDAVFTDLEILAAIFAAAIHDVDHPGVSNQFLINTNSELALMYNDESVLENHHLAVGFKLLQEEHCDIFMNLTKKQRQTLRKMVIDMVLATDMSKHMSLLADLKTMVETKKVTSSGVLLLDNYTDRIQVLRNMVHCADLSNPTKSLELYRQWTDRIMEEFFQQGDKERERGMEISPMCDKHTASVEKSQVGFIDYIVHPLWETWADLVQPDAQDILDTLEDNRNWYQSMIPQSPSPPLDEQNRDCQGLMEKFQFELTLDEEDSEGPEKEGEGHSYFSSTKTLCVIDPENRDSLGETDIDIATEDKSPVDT
Cytochrome P450 2C19 (Homo sapiens), sequence (P33261 whole entry, looked up): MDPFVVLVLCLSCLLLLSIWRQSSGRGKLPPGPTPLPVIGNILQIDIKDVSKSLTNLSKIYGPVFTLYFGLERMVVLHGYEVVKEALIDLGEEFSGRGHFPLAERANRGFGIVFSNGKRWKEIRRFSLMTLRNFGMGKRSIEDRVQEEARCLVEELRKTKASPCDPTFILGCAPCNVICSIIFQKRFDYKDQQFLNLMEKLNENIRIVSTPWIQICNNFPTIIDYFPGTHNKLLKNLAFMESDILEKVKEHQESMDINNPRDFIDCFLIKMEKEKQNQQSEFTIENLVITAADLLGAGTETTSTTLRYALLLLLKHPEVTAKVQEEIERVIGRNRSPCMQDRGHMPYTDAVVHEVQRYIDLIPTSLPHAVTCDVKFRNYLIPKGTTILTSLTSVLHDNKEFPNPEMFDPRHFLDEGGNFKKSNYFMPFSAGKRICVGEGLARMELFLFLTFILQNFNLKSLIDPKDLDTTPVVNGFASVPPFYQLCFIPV

On to `COc1cccc(-c2cncnc2NCc2ccccc2)c1`, for which the Potency in test [1] is > 11.4 µM (inactive); in test [3], 5.01 µM (active); in test [6], > 46 µM (inactive); in [7], > 46 µM (inactive); in test [11] it was 1.58 µM (active). Further, the activity change, negative = inhibition in [2] was -17.1% (inactive); in test [4] it was 1.11% (inactive); in [14] it was 9.98% (inactive). Also, the activity, negative = inhibition in [5] was -9.01% (inactive). The call in [8], in test [12] and in [13] was inactive. The Potency result in test [9], in [10], in [15] and in [16] was “inactive” throughout. Besides, the max response in test [14] (setting [18]) was 12.4%; in [14] (setting [19]), 12.8%.

In the case of `CN(C)Cc1ccccc1-c1cc(NC2CC2)ncn1`, the Potency in test [1] was > 11.4 µM (inactive); in test [3], 12.6 µM (active); in [6], > 46 µM (inactive); in [7], > 46 µM (inactive). Besides, the activity change, negative = inhibition is -5.78% (inactive) in test [2], -10% (inactive) in test [4] and 8.29% (inactive) in test [14]. Moreover, the activity, negative = inhibition in test [5] was 12.3% (inactive). Moreover, the call in test [8], in test [12] and in test [13] was inactive. Moreover, the Potency entry in [9], in [10], in test [15] and in test [16] was “inactive” in each case. For the same compound, the max response in [14] (setting [18]) amounted to 13%; in test [14] (setting [19]) it was 22.4%.

With `c1cncc(CNc2cc(-c3ccc4c(c3)OCO4)ncn2)c1`, the Potency was > 11.4 µM (inactive) in [1], 0.251 µM (active) in test [3], > 46 µM (inactive) in test [6] and > 46 µM (inactive) in [7]. Besides, the activity change, negative = inhibition in test [2] is -7.3% (inactive); in test [4], 11.5% (inactive); in test [14] it was 11.7% (inactive). Further, in test [5], the activity, negative = inhibition was 3.19% (inactive). In addition, the result in test [8], in test [12] and in test [13] was inactive. The Potency result in test [9], in test [15] and in test [16] was “inactive” in each case. For the same compound, the max response in [14] (setting [18]) was determined as 14%; in test [14] (setting [19]) it was 18.9%.

As to `COc1ccccc1-c1nccc(-n2ccnc2)n1`, the Potency in [1] was > 11.4 µM (inactive); in [3] it was 0.158 µM (active); in test [6], > 46 µM (inactive); in test [7], > 46 µM (inactive); in test [17], 1.58 µM (active). The activity change, negative = inhibition was 10.1% (inactive) in test [2], -2.21% (inactive) in [4] and 10.5% (inactive) in test [14]. Also, in test [5], the activity, negative = inhibition was 11.9% (inactive). Also, the compound was called inactive in test [8], in [12] and in test [13]. The Potency entry in test [9], in test [10], in test [15] and in [16] was “inactive” each time. Besides, the max response worked out at 15.1% in test [14] (setting [18]) and 27.4% in test [14] (setting [19]).

With `c1cncc(-c2cncnc2-n2ccnc2)c1`, the Potency is > 11.4 µM (inactive) in [1]; 20 µM (active) in test [3]; > 46 µM (inactive) in test [6]; > 46 µM (inactive) in [7]; 7.94 µM (active) in test [17]. For the same compound, the activity change, negative = inhibition was 7.52% (inactive) in test [2], -6.63% (inactive) in test [4] and 7.84% (inactive) in test [14]. Also, the activity, negative = inhibition in [5] is 0.845% (inactive). In addition, the call in test [8], in test [12] and in test [13] was inactive. Also, the Potency result in [9], in [10], in [15] and in test [16] was “inactive” each time. The figures for the max response in test [14] (setting [18]) and in [14] (setting [19]) were 7.56% and 17.5%, respectively.
